From PMC4552634, “A New Set of Chemical Starting Points with Plasmodium falciparum Transmission-Blocking Potential for Antimalarial Drug Discovery” (PLoS ONE, 2015)
Read-outs that look alike come from different tables or passages of the source. Out of some 13,000 compounds screened, about 3,200 (25%) showed an effect of 50% or more. The list shows a part of the results.

Tested on: P. falciparum stage V gametocytes
Set-up: BacTiter-Glo ATP luminescence viability of purified stage V gametocytes in 384-well plates, per cent inhibition versus DMSO
Conditions: 48 h, 5 µM, inhibitor

SMILES	% Inhibition	% Inhibition (% Inhibition)
COc1cc2nc(N3CCN(C(=O)c4cccc(I)c4)CC3)nc(N)c2cc1OC [TCMDC-131895]	98.03%	–
O=C(Nc1ccc(Cl)cc1)c1ccc(S(=O)(=O)NCC2CCN(CC3CCCCC3)CC2)cc1 [TCMDC-132808]	84.19%	–
Nc1nc2ccc(S(=O)(=O)Nc3ccc(C(=O)N[C@@H](CCC(=O)O)C(=O)O)c(F)c3)cc2c(=O)[nH]1 [TCMDC-137540]	7.521%	–
Cc1c(C)c2c(c(C)c1O)CC[C@](C)(C(=O)NC1CCC(CN3CCC(c4c[nH]c5ccccc45)CC3)CC1)O2 (stereo partly shown) [TCMDC-139895]	–	-20.01%
COc1ccc2nccc(CCC3(O)CCC(NCc4cc5c(cc4F)SCC(=O)N5)CC3)c2c1 (stereo not shown) [TCMDC-141917]	62.44%	–
CCOc1c(CCNCCCCNCCc2ccc3ccccc3c2OCC)ccc2ccccc12 [TCMDC-137759]	109.7%	–
S=C(NCCc1ccccc1)Nc1ccc2ncsc2c1 [TCMDC-139021]	-23.08%	–
O=C(/C=C/c1ccc(Cl)c(Cl)c1)NCCCCCN1CCC(C(=O)Nc2ccc3c(c2)OCO3)CC1 [TCMDC-136127]	-2.985%	–
Cc1nnc2c(NC(=O)NC3CCCC3)cc3cc(-c4ccc(CN(C)C)cc4)ccc3n12 [TCMDC-136487]	88.82%	–
O=C(N[C@@H](Cc1ccccc1)[C@H](O)CNCCC(F)(F)F)c1cccc(CCC2CC2)c1 [TCMDC-136611]	-3.968%	–
COc1ccc(Nc2nc(N/N=C/c3cc(Br)ccc3O)nc(Nc3ccc([N+](=O)[O-])cc3)n2)cc1 [TCMDC-124182]	30.94%	–
CCC[C@@H]([C@@H](CC(C)C)C(=O)N[C@@H](CCCN=C(N)NS(C)(=O)=O)C(=O)Nc1nccs1)N(O)C=O [TCMDC-138171]	-40.24%	–
CS(=O)(=O)c1cccc(-c2ccc3oc(C(N)=O)c(NC(=O)c4cccs4)c3c2)c1 [TCMDC-138862]	19.31%	–
Cc1ccc(-c2cc(C(=O)Nc3ccc(S(=O)(=O)N(C)Cc4ccccc4)cc3)[nH]n2)c(O)c1 [TCMDC-125181]	-25.99%	–
CCN(CC)CCN(Cc1ccc(-c2ccc(C(F)(F)F)cc2)cc1)C(=O)Cn1c(CCc2ccc(F)c(F)c2)cc(=O)c2ccccc21 [TCMDC-141026]	39.3%	–
CC(C)(C)C(=O)Oc1ccc(CC2NCCc3cc(OC(=O)C(C)(C)C)c(OC(=O)C(C)(C)C)cc32)cc1OC(=O)C(C)(C)C (stereo not shown) [TCMDC-131452]	-22.51%	–
O=C(NCCN1CCC(NC(=O)c2ccc(-c3ccccn3)s2)CC1)c1cccc(C(F)(F)F)c1 [TCMDC-141952]	4.93%	–
CC1(C)N=C(N)NC(NOCc2ccc(Cl)c(Cl)c2)=N1 [TCMDC-131606]	-8.519%	–
Cc1cc(N[C@@H](Cc2ccccc2)C(=O)NCCOc2ccccc2)nc(Nc2ccccc2)n1 [TCMDC-134735]	6.483%	–
O=C1Nc2cccc3c2C1(CCCCN1CCC(c2cc4ccncc4[nH]2)CC1)CCC3 (stereo not shown) [TCMDC-141221]	–	84.1%
CNCCNCc1cccc(-c2ccc(-c3nc4c(C)cccc4[nH]3)cc2)c1 [TCMDC-132831]	94.01%	–
Cc1cccc(CNc2nc(C)cc(N[C@@H](Cc3ccccc3)C(=O)NCc3cccc(F)c3)n2)c1 [TCMDC-134887]	21.53%	–

SMILES	% Inhibition	% Inhibition (% Inhibition)
Cc1cc(NN=Cc2ccc(F)cc2)c2ccc(F)cc2n1 [TCMDC-142039]	-75.1%	–
CC(C)Nc1cc(C(=O)N[C@@H](Cc2ccccc2)[C@H](O)CNC2CCCCC2)cc(N2CCCCS2(=O)=O)c1 [TCMDC-135203]	21.45%	–
CC1(C)N=C(N)N=C(N)N1c1ccc(Oc2ccc(Cl)cc2)c(Cl)c1 [TCMDC-123522]	76.9%	–
N#Cc1ccc2c(c1)CN(CCC1CCC(NC(=O)c3cc4cnccc4[nH]3)CC1)CC2 (stereo not shown) [TCMDC-139174]	-27.42%	–
CC1(C)CC(NCCCCCCCOc2ccc(OCc3ccccc3)cc2)CC(C)(C)N1 [TCMDC-138958]	104%	–
O=C(/C=C/c1ccc(Cl)c(Cl)c1)NCCCCCN1CCN(C(=O)Nc2cccc(F)c2)CC1 [TCMDC-135731]	4.224%	–
Cc1cc(=O)c2cc(Oc3cccc(OC(F)(F)F)c3)ccc2[nH]1 [TCMDC-132124]	-25.2%	–
CN1CCN(c2cc(NC(=O)Nc3cccc(Cl)c3Cl)ccc2Cl)CC1 [TCMDC-139114]	-11.69%	–
CC(C)NCc1ccc(-c2ccc(NC(=O)c3cccc(Cl)c3)cc2)cc1 [TCMDC-132592]	87.86%	–
COc1ccc(CNCCCCCCNCc2ccc(OC)c3ccccc23)c2ccccc12 [TCMDC-137631]	111.4%	–
Cc1c(-c2ccc3c(c2)C(NCCCN2CCCCC2)CC3)cnc(N)c1C (stereo not drawn) [TCMDC-138320]	53.54%	–
C[C@@H](COc1ccccc1)NCC(O)c1ccc([N+](=O)[O-])c(OCc2ccccc2)c1 (stereo partly shown) [TCMDC-132032]	7.287%	–
CS(=O)(=O)CCNCc1nc(-c2ccc3c(=O)[nH]cnc3c2)cs1 [TCMDC-138539]	107%	–
COc1ccc2nc(C)cc(NCc3cccc4ccccc34)c2c1.Cl [TCMDC-138974]	-17.8%	–
COc1cc(C)nc2ccc(NC(=O)Nc3ccc4nc(C)cc(OC)c4c3)cc12 [TCMDC-139138]	8.428%	–
O=C(Nc1ccc(Cl)c(Cl)c1)Nc1ccccc1N1CCNCC1 [TCMDC-133727]	92.01%	–
O=C(Nc1cccc(CN2CCCN(Cc3cccnc3)CC2)c1)c1ccc(Cl)c(Cl)c1 [TCMDC-141824]	12.34%	–
COc1ccc(Cn2c(SCc3ccc(C)cc3)nc3cc(OC)c(OC)cc3c2=N)cc1Cl [TCMDC-125587]	96.33%	–
O=C(C=Cc1ccc(Cl)c(Cl)c1)NCCCCCN1CCC(CCCNC(=O)/C=C/c2ccccc2)CC1 [TCMDC-139571]	-9.203%	–
CS(=O)(=O)c1ccc(CNCc2cccc(-c3cccc(-c4nc5ccc(F)cc5[nH]4)c3)c2)cc1 [TCMDC-132907]	-11.65%	–
O=C(CCCc1ccccc1)Nc1cccc(N2CCC(N3CCN(c4ccccc4O)CC3)CC2)c1 [TCMDC-124664]	-59.43%	–
CC(=O)Nc1cccc(-c2cnc(N)c3cc(-c4ccc5c(c4)OCO5)ccc23)c1 [TCMDC-134504]	30.5%	–

SMILES	% Inhibition	% Inhibition (% Inhibition)
CCCc1cc(OC)c(CC2c3cc(O)c(C)cc3CCN2C)cc1OC (stereo not shown) [TCMDC-137164]	-32.49%	–
O=C(Cn1c(SCc2cccc(F)c2F)cc(=O)c2ccccc21)N(CCn1ccnc1)Cc1ccc(-c2ccc(C(F)(F)F)cc2)cc1 [TCMDC-141468]	91.6%	–
O=C(N[C@@H](CC1CCCCC1)C(=O)NCCN1CCCCC1)c1ccc(O)c(-c2ccc(Cl)c(Cl)c2)c1 [TCMDC-140862]	10.77%	–
CN1CCCC1CCNCc1cccc(-c2cnc(N(C)C3CCCCC3)nc2)c1 (stereo not shown) [TCMDC-133141]	75.89%	–
Cc1c(C)c2c(c(C)c1O)CC[C@](C)(C(=O)NC1CCC(CN3CCC(c4c[nH]c5ccccc45)CC3)CC1)O2 (stereo partly shown) [TCMDC-139890]	–	-54.12%
O=C(c1ccc(-c2ccc(-c3nc4cc(C(F)(F)F)ccc4[nH]3)s2)cc1)N1CCN(CCc2ccccc2)CC1 [TCMDC-132482]	3.451%	–
NOCCCOc1ccccc1 [TCMDC-123474]	-11.28%	–
Clc1ccccc1/C=C/c1cncnc1Nc1ccc2nc(Cc3ccccc3)[nH]c2c1 [TCMDC-138659]	0.669%	–
CC(=O)Nc1ccc(C(=O)Nc2cccc(-c3cccc(-c4nc5ccc(F)cc5[nH]4)c3)c2)cn1 [TCMDC-136824]	-57.69%	–
O=C(NC1CCC(CCN2Cc3ccc(Br)cc3C2)CC1)c1cccc(-c2cccnc2)c1 (stereo not shown) [TCMDC-139603]	36.86%	–
CC(=O)Nc1ccc(CN2CCC(CNC(=O)c3cc(-c4cccc(Cl)c4)cs3)C2)cc1 (stereo not shown) [TCMDC-134457]	-3.132%	–
COc1cccc(-c2csc(C(=O)NCC3CCN(Cc4ccc(C(C)(C)C)cc4)C3)c2)c1 (stereo not shown) [TCMDC-134447]	100.1%	–
CC(Oc1c(C2CCN(CCCCNC(=O)c3ccc(-c4ccc(C#N)cc4)cc3)CC2)ccc2c1CCCC2)C(N)=O (stereo not shown) [TCMDC-134551]	41.12%	–
O=C1Nc2cccc3c2C1(CCCCN1CCC(c2cc4ccncc4[nH]2)CC1)CCC3 (stereo not shown) [TCMDC-141151]	–	27.49%
CCCC(C)NC(=O)[C@H](Cc1ccccc1)NC(=O)c1ccc(O)c(-c2ccc(OC)cc2)c1 (stereo partly drawn) [TCMDC-140800]	19.41%	–
Cc1nc(-c2ccc(-c3ccc(C(=O)Nc4ccc(C(C)C)c(OCCN(C)C)c4)cc3)c(C)c2)no1 [TCMDC-138990]	-34.94%	–
O=C(Nc1cccc2ccccc12)N1CCc2cc3nccc(N4CCN5CCC[C@H]5C4)c3cc21 [TCMDC-140051]	-22.56%	–
O=C(Nc1cccc(-c2ccc(-c3nc4ccc(F)cc4[nH]3)cc2)c1)c1csnn1 [TCMDC-136900]	-0.6993%	–
COc1ccc(-c2ccc(CNCc3ccccc3)cc2)cc1S(=O)(=O)NCCN1CCCC1 [TCMDC-132230]	103.5%	–
CCCC1(NC[C@@H](O)[C@H](Cc2ccccc2)NC(=O)c2cc(NCC)cc(N3CCCCS3(=O)=O)c2)CCCC1 [TCMDC-135261]	38.92%	–
